The values below come from PubChem BioAssay (NCI).

SMILES strings stand for the structures. The panel holds about 83,000 compounds, 20% with a hit somewhere; the sample as a whole holds those more often.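 Method: cells in 96-well plates; compound added at one concentration; 48 h incubation; percent growth measured; values under 10 scored active.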 Unmarked numbers belong to inactive results. Activity calls are given as the source filed them.

Holding throughout (assay): NCI-60 one-dose screen, 48 h (100 = growth as untreated, 0 = no growth, -100 = all killed)
In one assay the test system is HCT-15 colon. The settings on record: 10 µM unless noted.
A further assay relates to HT29 colon. The following applies: 10 µM unless noted.
Another assay deals with SNB-75 CNS. The following applies: 10 µM unless noted.
A further assay deals with SNB-19 CNS. The following applies: 10 µM unless noted.
A further assay relates to U251 CNS. The following applies: 10 µM unless noted.
For another assay, the system named is PC-3 prostate. The settings on record: 10 µM unless noted.
Another assay relates to UACC-62 melanoma. The following applies: 10 µM unless noted.
A further assay deals with LOX IMVI melanoma. The following applies: 10 µM unless noted.
The next assay deals with SK-MEL-28 melanoma. The following applies: 10 µM unless noted.
Another assay deals with SK-MEL-2 melanoma. The settings on record: 10 µM unless noted.
A further assay deals with SN12C renal. The following applies: 10 µM unless noted.
In another assay the test system is UO-31 renal. The settings on record: 10 µM unless noted.
A further assay concerns TK-10 renal. The settings on record: 10 µM unless noted.
The subject of another assay is ACHN renal. The settings on record: 10 µM unless noted.
For another assay, the system named is CAKI-1 renal. The settings on record: 10 µM unless noted.
In the next assay the test system is A498 renal. The following applies: 10 µM unless noted.
Another assay deals with MOLT-4 leukemia. The settings on record: 10 µM unless noted.
For another assay, the system named is SK-MEL-5 melanoma. The following applies: 10 µM unless noted.
In the next assay the test system is EKVX NSCLC. The following applies: 10 µM.
The next assay concerns CCRF-CEM leukemia. The settings on record: 10 µM.

Turning to `CC(=O)NCCN`, the growth in the assay on HCT-15 colon is 94%; in the assay with HT29 colon it was 101%; in the assay on SNB-75 CNS it was 89.7%; in the assay on SNB-19 CNS, 98.8%; with U251 CNS it was 97.3%; with PC-3 prostate it was 92.3%. Besides, the growth in the assay on UACC-62 melanoma is 102%; with LOX IMVI melanoma, 93.3%; in the assay with SK-MEL-28 melanoma, 108%; with SK-MEL-2 melanoma it was 115%; with SN12C renal, 104%; with UO-31 renal it was 98.4%. Also, the growth with TK-10 renal was 109%; in the assay on ACHN renal, 97.2%; with CAKI-1 renal, 84.7%; in the assay with A498 renal it was 97.9%; in the assay with MOLT-4 leukemia it was 102%.
With `COc1cc(-c2nn(-c3ccc(NC(=O)Nc4ccc(Cl)c(C(F)(F)F)c4)cc3)cc2-c2ccncc2)ccc1Cl`, the growth in the assay on HCT-15 colon was 9.82% (active); in the assay on HT29 colon, -24.4% (active); in the assay on SNB-75 CNS it was -0.838% (active); with SNB-19 CNS it was 30.5%; in the assay with U251 CNS, -3.64% (active); in the assay on SK-MEL-5 melanoma it was -58.2% (active). The growth in the assay with UACC-62 melanoma was 6.01% (active); in the assay on LOX IMVI melanoma, 11.7%; in the assay on SK-MEL-28 melanoma it was 18.2%; in the assay on EKVX NSCLC, 3.21% (active); with SN12C renal, 26.2%; with UO-31 renal, 24.5%. Besides, the growth is -3.21% (active) with TK-10 renal; 5.32% (active) with ACHN renal; -5.53% (active) in the assay on CAKI-1 renal; 6.77% (active) with A498 renal; 1.77% (active) with MOLT-4 leukemia.
For `CC1CCCCC[N+]12CCCC2` (stereo not given), the growth was 95.6% in the assay on HCT-15 colon; 107% in the assay with HT29 colon; 95% with SNB-75 CNS; 106% with SNB-19 CNS; 85.3% in the assay on U251 CNS; 93.4% with PC-3 prostate. Besides, the growth with UACC-62 melanoma is 103%; in the assay on LOX IMVI melanoma it was 95.8%; in the assay with SK-MEL-28 melanoma, 109%; with SK-MEL-2 melanoma, 101%; in the assay with SN12C renal it was 101%; in the assay with UO-31 renal, 88.8%. Also, the growth in the assay with TK-10 renal was 100%; in the assay on ACHN renal, 101%; in the assay on CAKI-1 renal, 98.7%; in the assay on A498 renal, 109%; in the assay on MOLT-4 leukemia, 99.2%.
On to `COc1cc(-c2nn(-c3ccc(NC(=O)c4cc(Cl)cc(Cl)c4)cc3)cc2-c2ccncc2)ccc1Cl`, for which the growth was 22.6% in the assay with HCT-15 colon; 16.9% in the assay with HT29 colon; 54% in the assay with SNB-75 CNS; 87.7% in the assay with SNB-19 CNS; 55.7% in the assay on U251 CNS; 79.4% in the assay on SK-MEL-5 melanoma. Also, the growth with UACC-62 melanoma is 70.4%; in the assay with LOX IMVI melanoma, 71.6%; in the assay with SK-MEL-28 melanoma, 85.5%; in the assay with EKVX NSCLC, 80.1%; with SN12C renal, 91.9%; in the assay with UO-31 renal, 65.7%. The growth with TK-10 renal is 69.4%; with ACHN renal it was 94.9%; in the assay on CAKI-1 renal it was 38.8%; in the assay with A498 renal, 78.9%; in the assay with MOLT-4 leukemia it was 27.6%.
In the case of `CC[C@@H](C)/C=C(C)/C=C/C(=O)c1c(O)c(-c2ccc(OC(=O)[C@@]34CC[C@@](C)(C(=O)O3)C4(C)C)cc2)cn(O)c1=O`, the growth is 27% in the assay on HCT-15 colon; 59.7% in the assay with HT29 colon; 30.6% in the assay with SNB-75 CNS; 36.8% with SNB-19 CNS; 15.7% with U251 CNS; -4% (active) with SK-MEL-5 melanoma. The growth with UACC-62 melanoma was 5.24% (active); in the assay with LOX IMVI melanoma, 0.589% (active); in the assay on SK-MEL-28 melanoma, 26.8%; in the assay with SK-MEL-2 melanoma, 17.8%; in the assay on EKVX NSCLC, 22.3%; in the assay on SN12C renal, 30.4%. In addition, the growth was -26.4% (active) with UO-31 renal, 44.9% in the assay with TK-10 renal, 9.64% (active) in the assay with ACHN renal and 49.8% in the assay on A498 renal.
Consider `CCCCCCNC(=O)Oc1ccc(/C(=C(/C)Cc2ccc(OC)cc2)c2ccc(OCCN3CCCCC3)cc2)cc1`, for which the growth was 31.6% in the assay on HCT-15 colon; 19.5% in the assay on HT29 colon; 66.7% with SNB-75 CNS; 86.3% in the assay with SNB-19 CNS; 63.1% with U251 CNS; 76.4% in the assay with PC-3 prostate. In addition, the growth in the assay with UACC-62 melanoma is 88.4%; with LOX IMVI melanoma, 82.9%; with SK-MEL-28 melanoma, 96.8%; in the assay on SK-MEL-2 melanoma, 101%; with EKVX NSCLC, 81.9%; in the assay on SN12C renal, 80.1%. The growth in the assay on UO-31 renal is 58.5%; with ACHN renal it was 99.5%; in the assay on CCRF-CEM leukemia it was 72%; in the assay with MOLT-4 leukemia, 69.3%.
As for `CN(C)CCOC(=O)C(C)(C)C`, the growth in the assay with HCT-15 colon was 101%; in the assay with HT29 colon, 99.7%; with SNB-75 CNS, 100%; with SNB-19 CNS, 99.4%; in the assay with U251 CNS, 102%; with PC-3 prostate it was 93.6%. Also, the growth was 93.3% in the assay with UACC-62 melanoma; 105% in the assay with LOX IMVI melanoma; 26% in the assay with SK-MEL-28 melanoma; 103% in the assay on SK-MEL-2 melanoma; 102% in the assay on SN12C renal; 89.9% with UO-31 renal. For the same compound, the growth was 102% in the assay with TK-10 renal; 98.1% with ACHN renal; 105% with CAKI-1 renal; 103% in the assay with A498 renal; 95.9% in the assay with MOLT-4 leukemia.
`CC(=O)Nc1nc(C)c(C(=O)N/N=C/N2CCCCC2)s1`: the growth in the assay on HCT-15 colon was 111%; in the assay on HT29 colon, 109%; with SNB-75 CNS, 81.6%; in the assay on SNB-19 CNS, 103%; with U251 CNS, 105%; in the assay on SK-MEL-5 melanoma, 113%. In addition, the growth is 107% in the assay with UACC-62 melanoma; 103% with LOX IMVI melanoma; 114% in the assay with SK-MEL-28 melanoma; 15.3% in the assay with SK-MEL-2 melanoma; 112% in the assay with EKVX NSCLC; 106% with SN12C renal. Besides, the growth in the assay on UO-31 renal is 98.7%; in the assay with TK-10 renal it was 144%; in the assay with ACHN renal it was 116%; in the assay with CAKI-1 renal, 132%; in the assay on A498 renal, 119%; with CCRF-CEM leukemia, 94.6%. The growth in the assay on MOLT-4 leukemia is 130%.
For the compound `COc1ccc(C2CC(=O)c3c(O)cc(OC4OC(COC5OC(C)C(O)C(O)C5O)C(O)C(O)C4O)cc3O2)cc1O` (stereo not given), the growth in the assay with HCT-15 colon was 101%; in the assay with HT29 colon, 102%; in the assay on SNB-75 CNS, 82.1%; in the assay with SNB-19 CNS it was 110%; with U251 CNS, 104%; with SK-MEL-5 melanoma it was 104%. For the same compound, the growth in the assay on UACC-62 melanoma was 111%; with LOX IMVI melanoma it was 107%; in the assay on SK-MEL-28 melanoma it was 124%; in the assay on SK-MEL-2 melanoma it was -1.88% (active); in the assay with EKVX NSCLC, 100%; in the assay on SN12C renal, 108%. Also, the growth in the assay on UO-31 renal was 95.3%; in the assay with TK-10 renal it was 110%; in the assay on ACHN renal, 117%; with CAKI-1 renal, 105%; in the assay with A498 renal, 132%; in the assay on CCRF-CEM leukemia, 106%. Further, the growth in the assay with MOLT-4 leukemia is 113%.
